According to PubChem BioAssay AID720494 (Broad Institute, 2013):
The list shows a part of the results. Values without a mark were called inactive. Activity calls are given as the source filed them. No cut-off is given here; in the data, nearly all actives have AC50 up to about 14 µM.

Test: AlphaScreen signal interference counter-screen, dose response, artefact control, biochemical, cherry-picked samples, luminescence (AID 720494)
Settings: series mostly up to 12 µM; activity change, negative = inhibition: at the top concentration

| SMILES | activity change, negative = inhibition | AC50 |
| --- | --- | --- |
| COc1ccc2[nH]c3c(C)c4cc[n+](C)cc4c(C)c3c2c1 | -36.2% | – |
| COc1ccc(-c2ccc3[nH]c4c(c3c2)CCN2C[C@H]3[C@H](C)ON(C)[C@H]3C[C@@H]42)cc1 | -4.62% | – |
| O=C(NCCc1cccc(F)c1)C1CCCN(c2nc3ccccc3s2)C1 (stereo not drawn) | 4.51% | – |
| Cc1cc(N=Nc2ccc3ccccc3c2)ccc1O | – | 11.2 µM (active) |
| COc1ccc2c(c1)c(=Cc1ccc(N(C)C)cc1)c1cc(-c3ccccc3)[n+](C)n12 | – | 3.02 µM (active) |
| Cc1ccc(NC(=S)N(CCCN2CCCC2)Cc2cccn2Cc2ccc(Cl)cc2)cc1 | -4.08% | – |
| CCN(CC)CCOc1ccc2c(c1)C(=NNC(=O)c1ccccn1)c1cc(OCCN(CC)CC)ccc1-2 | -27.8% | – |
| Cc1ccc(Nc2cc(C)nc3c(C)ccc([N+](=O)[O-])c23)cc1 | -19.2% | – |
| COc1ccc2sc(N(CCCN(C)C)C(=O)c3ccc(S(=O)(=O)N(C)C4CCCCC4)cc3)nc2c1 | -35.2% | – |
| COc1ccc(N2CCN(C3CCCCC3NS(=O)(=O)c3ccccc3)CC2)cc1 (stereo not drawn) | -23.3% | – |
| C[C@H]1CN([C@@H](C)CO)C(=O)c2c(c3ccccc3n2C)-c2ccccc2CO[C@@H]1CN(C)Cc1ccc2c(c1)OCCN2C | -19.3% | – |
| Cc1c(C)n(Cc2ccc(Cl)cc2)c2ccc(C(=O)NCCCN3CCOCC3)cc12 | -29.8% | – |
| CN(C)CCNC(=O)c1cccc(-c2cnc3c(NC=O)cc(-c4cccc(C(F)(F)F)c4)cn23)c1 | -35% | – |
